From PubChem BioAssay (NCI)
The panel holds about 83,000 compounds, 20% with a hit somewhere; the sample as a whole holds those more often.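 Assay: single dose, 48 h. Readout: percent growth (0 = no net growth; negative = cell death). Active: <10.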 Unmarked numbers belong to inactive results. Activity calls are given as the source filed them.

How the values were obtained:
Assay in all cases: NCI-60 one-dose screen, 48 h (100 = growth as untreated, 0 = no growth, -100 = all killed)
Settings in all cases: 10 µM unless noted
NCI-H23 lung = test system: NCI-H23 lung
NCI-H226 lung = test system: NCI-H226 lung
NCI-H322M lung = test system: NCI-H322M lung
HOP-62 NSCLC = test system: HOP-62 NSCLC
NCI-H460 lung = test system: NCI-H460 lung
HOP-92 NSCLC = test system: HOP-92 NSCLC
NCI-H522 lung = test system: NCI-H522 lung
A549/ATCC NSCLC = test system: A549/ATCC NSCLC
786-0 renal = test system: 786-0 renal
COLO 205 colon = test system: COLO 205 colon
DU-145 prostate = test system: DU-145 prostate
K-562 leukemia = test system: K-562 leukemia
MALME-3M melanoma = test system: MALME-3M melanoma
MDA-MB-231 breast = test system: MDA-MB-231 breast
RXF 393 renal = test system: RXF 393 renal
SF-268 CNS = test system: SF-268 CNS
SF-295 CNS = test system: SF-295 CNS
SF-539 CNS = test system: SF-539 CNS
UACC-257 melanoma = test system: UACC-257 melanoma
M14 melanoma = test system: M14 melanoma

Row | SMILES | growth (NCI-H23 lung) [%] | growth (NCI-H226 lung) [%] | growth (NCI-H322M lung) | growth (HOP-62 NSCLC) [%] | growth (NCI-H460 lung) | growth (HOP-92 NSCLC) | growth (NCI-H522 lung) | growth (A549/ATCC NSCLC) [%] | growth (786-0 renal) [%] | growth (COLO 205 colon) | growth (DU-145 prostate) | growth (K-562 leukemia) | growth (MALME-3M melanoma) [%] | growth (MDA-MB-231 breast) [%] | growth (RXF 393 renal) | growth (SF-268 CNS) [%] | growth (SF-295 CNS) | growth (SF-539 CNS) | growth (UACC-257 melanoma) [%] | growth (M14 melanoma) [%]
1 | CC(C)c1ccc(-n2c(=S)[nH]c3sc4c(c3c2=O)CCC(=O)C4)cc1 | 36.2 | 84.9 | 78% | 33.9 | 30.3% | -6.71% (active) | 6.26% (active) | 71.1 | 102 | 92.7% | 104% | 56.7% | 88.7 | 68.3 | 48.9% | 28.7 | 21.1% | 23.3% | 75.3 | 60.4
2 | O=C(/C=C/c1ccc(Br)cc1)c1ccc(-n2cc(CN3CCN(c4cc5c(cc4F)c(=O)c(C(=O)O)cn5C4CC4)CC3)nn2)cc1 | 85.4 | 84.5 | 87.1% | 87.4 | 85.8% | 84.6% | 78.3% | 87.3 | 76.7 | 107% | 78.9% | 51.5% | 102 | 80.1 | 88.4% | 72.6 | 87.6% | 83% | 95.8 | 87
3 | O=C(N/N=C/c1ccc(O)cc1O)c1ccc(Nc2ccnc(C(F)(F)F)c2)cc1 | 52.4 | 16.8 | -3.47% (active) | 31.1 | 24.6% | 40.9% | 44.2% | 80.6 | 33.7 | 9.64% (active) | 53.5% | 74.9% | 46.6 | 46.1 | 95.3% | 41.1 | 47.8% | 27.6% | 44.6 | 36.1
4 | COc1ccc(C(O)c2cc3c(N)c(C(=O)Nc4cccc(Cl)c4)sc3nc2C)cc1 (stereo not given) | 37.8 | 29.5 | 46.6% | 26.6 | 1.28% (active) | 74% | 14.6% | 21.2 | 31.5 | 3.71% (active) | 8.86% (active) | 10.7% | 41 | 20.2 | -10.9% (active) | 28.9 | 9.76% (active) | 2.14% (active) | 47.1 | 21.3
5 | O=C(Nc1ccccc1)c1sc(-c2ccccc2)cc1O | 83.3 | 94.9 | 96.9% | 112 | 92.5% | 77% | 85.3% | 111 | 101 | 113% | 106% | 82.6% | 84.8 | 105 | 105% | 98.1 | 95.3% | 90.8% | 128 | 96.2
6 | O=C1Nc2ccccc2/C1=C/c1cn(C[C@@H](O)Cn2c3ccccc3c(=O)c3ccccc32)c2ccccc12 | 84.1 | 63.1 | 75.9% | 62.2 | 74.3% | 52.9% | 55.5% | 71.6 | 86.4 | 84.1% | 105% | 68.4% | 81.3 | 50.2 | 76.8% | 72.8 | 81.6% | 84.7% | 100 | 69.7
7 | Cn1cccc1/C=C1\C(=O)Nc2ccccc21 | 66.9 | 104 | 87.9% | 86.8 | 89.1% | 97.2% | 101% | 101 | 96.6 | 121% | 110% | 98.9% | 94.8 | 67.4 | 103% | 92.3 | 100% | 99.5% | 98 | 96.6
8 | Cc1nc2sc(C(=O)Nc3cccc(Cl)c3)c(N)c2cc1C(O)c1ccccc1 (stereo not given) | 32 | 54.1 | 60.2% | 45.3 | 6.05% (active) | 77.2% | 3.93% (active) | 21.1 | 36.8 | 20.8% | 19.7% | 6.94% (active) | 49.7 | 22.3 | 27.7% | 42.3 | 28.8% | -3.45% (active) | 35 | 15
